# Assay outcomes deposited in PubChem by several laboratories.
# Sa ugtP lethal = growth inhibition of S. aureus ugtP deletion strain; S. aureus RN4220 ugtP deletion, OD600 growth, 16 h; growth inhibition, % (no concentration beside the values); actives 0.54% (n = 330,000); in the data active = growth inhibition above about 68%;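 note: plate controls were untreated wells for no effect and antibiotic for full effect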
# DUSP3 inh = inhibitors of human VHR1 phosphatase (DUSP3) | P51452 | recombinant VHR phosphatase, pNPP absorbance | inhibition, % at 13.3 µM | actives 0.52% (n = 290,000) | AID 1654; in the data active = inhibition above about 50%
# Target sequence (P51452 whole entry, looked up): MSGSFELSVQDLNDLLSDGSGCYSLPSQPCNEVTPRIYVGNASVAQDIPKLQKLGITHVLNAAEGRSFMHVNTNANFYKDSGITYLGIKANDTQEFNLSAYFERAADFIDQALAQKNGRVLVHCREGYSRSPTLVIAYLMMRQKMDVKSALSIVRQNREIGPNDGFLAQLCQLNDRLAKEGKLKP
# PfHsp40 yeast = compounds rescuing yeast from Plasmodium falciparum HSP40 toxicity | AID 504582 | S. cerevisiae expressing PfHsp40, growth rescue, ATP luminescence | actives 0.68% (n = 340,000) | growth rescue, % at 12.5 µM; in the data active = growth rescue above about 28%, passing the limit was not always enough;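 note: yeast W303a lacking pdr1 and pdr3 grown in galactose medium; growth measured after three days at 30 °C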
# Sa RN4220 lethal = S. aureus RN4220 growth inhibition. OD600, 16 h. inhibition, % (test concentration not listed). actives 0.33% (n = 330,000). AID 1259311; in the data active = inhibition above about 85%;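 note: plate controls were untreated cells for no effect and reference antibiotic for full effect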
# Mtb hypoxia rep = inhibitors of hypoxia-regulated fluorescent reporter in Mycobacterium tuberculosis | M. tuberculosis hypoxia-regulated fluorescent reporter, fluorescence | fluorescence inhibition, % (test concentration not listed) | actives 0.1% (n = 300,000) | AID 1159583; in the data active = fluorescence inhibition mostly above about 23%, no sharp cut-off; inactive = mostly below about 17%
# SSB-PriA inh = K. pneumoniae PriA-SSBct interaction inhibition; actives 0.6% (n = 430,000); inhibition, % at 33 µM; AlphaScreen SSBct-PriA binding, biotinylated peptide; in the data active = inhibition mostly above about 37%, no sharp cut-off; inactive = mostly below about 20%;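 note: plate controls were negative control peptide for no effect and reference peptide for full effect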
# * marks the source's active call; other numbers are inactive results; . = no result shown; + = active, no number. Hits are enriched below; roughly 1.8% of the tested compounds scored in any of these assays.
SMILES,Sa ugtP lethal,DUSP3 inh,PfHsp40 yeast,Sa RN4220 lethal,Mtb hypoxia rep,SSB-PriA inh
N#CC1=C(N)C(C#N)(C#N)[C@H](c2ccncc2)[C@H]2CN(C(=O)OCc3ccccc3)CC=C12,-5,54*,-1,2,-1,-10
O=C(NN=Cc1c[nH]c2ccccc12)c1cc(-c2cccc3ccccc23)n[nH]1,-5,.,.,-10,1,-11
Cc1ccsc1/C=N/NC(=O)c1nnn(-c2nonc2N)c1C,.,56*,10,.,.,.
O=C1c2ccccc2C(=O)c2cc(S(=O)(=O)Nc3ccccc3)ccc21,89*,-2,1,96*,7,51
Cn1ccsc1=NC(=O)Nc1ccccc1,13,.,.,1,3,-4
CC1(C)C2CCC1(CS(=O)(=O)Nc1cccnc1)C(=O)C2 (stereo unspecified),.,.,.,.,.,-7
Cc1cc(C(=O)NN=Cc2ccc([N+](=O)[O-])s2)n[nH]1,98*,.,.,100*,.,.
CCC1=NNc2cccc3c(OC)ccc1c23,-3,54*,.,-5,60*,.
Cc1cc(C=NNC(=O)c2cccs2)c(C)n1-c1ccccc1,-9,.,.,1,-5,-2
O=c1c2c(-c3ccc([N+](=O)[O-])cc3)ccnc2[nH]n1-c1ccccc1,15,58*,0,-2,5,0
COc1ccc2oc(C(=O)N(C)Cc3ccc4c(c3)OCCO4)c(C)c2c1,2,.,-2,3,0,1
O=C(NCC#CCN1CCc2ccccc2C1)c1cccnc1,.,.,.,.,.,-19
O=C(O)CC1S/C(=N\N=C2\CSC(=O)N2)NC1=O (stereo unspecified),.,.,.,.,.,64*
CCc1ccc2[nH]c3nc(SCC(=O)NNC(=O)c4ccc(C(C)(C)C)cc4)nnc3c2c1,85*,10,-1,19,0,-11
c1ccc2c(c1)c1c(c3ccccc32)CN2CCCC2C1 (stereo unspecified),.,.,76*,.,.,.
COc1ccc(C2(C)NN=C3Sc4ccccc4N32)cc1 (stereo unspecified),.,.,.,.,.,41*
O=C(N/N=C/c1cccc2nccnc12)c1ccncc1,.,-10,.,.,.,+
CC(NC(=O)CN1C(=O)NC2(CCCC2)C1=O)c1ccc(Cl)cc1Cl (stereo unspecified),0,.,61*,0,7,-13
Cc1c(CC(=O)N[C@@H](C)C(=O)O)c(=O)oc2c(C)c3occ(-c4ccccc4)c3cc12,100*,-25,0,94*,-3,10
COc1cc2[nH]c(C(=O)Nc3ccc(F)cc3)cc2c(OC)c1OC,.,53*,1,.,.,.
COc1ccc(S(=O)(=O)NCC(c2ccsc2)N2CCc3ccccc3C2)cc1 (stereo unspecified),.,.,.,.,.,-4
CC(C)c1ccc(CC(=O)N2CC(=O)Nc3ccccc32)cc1,.,.,.,.,.,-2
CCOC(=O)CSc1nnc(CNC(=O)c2cccc(C)c2)n1C,18,27,47*,2,7,-9
Cc1cccc(NC(=O)C2(c3cccs3)CCCC2)c1C,.,.,.,.,.,-15
CN(C)CCCOc1ccc(Cl)cc1Br,-8,10,-1,0,6,51*
SMILES,Sa ugtP lethal,DUSP3 inh,PfHsp40 yeast,Sa RN4220 lethal,Mtb hypoxia rep,SSB-PriA inh
Cc1ccc(NC(=O)CN2CCC(C(=O)NCc3ccc4c(c3)OCO4)CC2)cc1,.,.,.,.,.,-4
CCS(=O)(=O)c1ccc(CC(=O)Nc2nnc(-c3ccco3)o2)cc1,.,.,.,.,.,54*
CCOC(=O)c1cccc2c1-c1ccccc1C2=NO,88*,.,.,-1,1,-14
O=C(Nc1ccc(S(=O)(=O)N2CC3CC(C2)c2cccc(=O)n2C3)cc1)C12CC3CC(CC(C3)C1)C2 (stereo unspecified),.,.,.,.,.,0
C/C(=N/NS(=O)(=O)c1cccc([N+](=O)[O-])c1)c1c[nH]c2ccccc12,.,14,0,.,.,.
c1ccc2c(c1)ccc1cccnc12,.,.,.,.,.,29
COc1ccc(C(Sc2ccc(Cl)cc2)C2CCc3ccccc3C2=O)cc1OC (stereo unspecified),.,.,.,.,.,-21
O=c1ccc(-c2ccco2)nn1CCCNS(=O)(=O)Cc1ccccc1,.,.,.,.,.,-10
CC(=O)NC(c1ccccc1)c1cc([N+](=O)[O-])c2cccnc2c1O (stereo unspecified),33,-9,2,34,4,44*
Cc1cc(C(=NO)C(C)(C)NO)ccc1Cl,4,.,.,2,-6,-5
Cc1ccc(S(=O)(=O)N(C)S(=O)(=O)c2ccc(C#N)cc2)cc1,.,53*,.,.,.,.
Cn1c(SCC(=O)NNC(=O)Nc2ccccc2)nnc1-c1ccccc1,2,19,-1,1,11,-7
CCSC(=S)c1c(C)[nH]n(-c2ccccc2)c1=O,73,-1,34*,72,10,6
COc1ccc(-c2nnc(NC(=O)c3ccc(S(=O)(=O)N4COCC4(C)C)cc3)o2)cc1,49,26,0,54,1,-15
O=S(=O)(Cc1cccc(Cl)c1)NCc1ccsc1,.,.,.,.,.,-6
CC1(C)Cc2nc(-c3ccccc3)nc(SCC(=O)N3CCOCC3)c2CO1,2,39,-1,2,7,-7
Oc1[nH]c2ccc(Br)cc2c1N=NC(=S)N1CCOCC1,37,-11,0,24,39*,-1
COc1ccc(C=CC(=O)c2ccc([N+](=O)[O-])o2)cc1OC,100*,.,.,48,.,.
COC(=O)CN1C(=O)C2C(c3ccc(C)o3)N3C(=O)CN(Cc4ccccc4)C(=O)[C@@]3(C)C2C1=O (stereo partly specified),2,.,.,5,1,.
CCOC(=O)N1CCN(S(=O)(=O)c2ccc(C(=O)NNc3nc4c(C)cccc4s3)cc2)CC1,4,-7,130*,1,3,10
CCN1C(=O)C(CC(=O)Nc2ccccc2Cl)N(NC(=O)c2cccc(F)c2)C1=S (stereo unspecified),1,-11,122*,-1,1,-10
COC(=O)c1ccc(CN2CCC(c3nnc(C)s3)CC2)cc1,.,.,.,.,.,-11
O=[N+]([O-])c1ccc(CSc2nnc(-c3cccc(S(=O)(=O)N4CCCC4)c3)o2)cc1,.,.,.,.,.,0
Cc1cc2oc3c(c(=O)c2cc1C)C(c1cccc([N+](=O)[O-])c1)N(CCCN(C)C)C3=O (stereo unspecified),.,.,.,.,.,8
COc1ccc(C2(C(=O)NCC3(O)CCOCC3)CCOCC2)cc1,.,.,.,.,.,-2
Cc1cc(/C=C2\Sc3ccccc3N2C)cc(C)[n+]1CC1CCCO1 (stereo unspecified),101*,18,3,100*,.,.
